Compounds with a hit are over-represented: about 12% of the library has one in this group of screens.
G9a block – qHTS Assay for Inhibitors of Histone Lysine Methyltransferase G9a | 350,000 compounds, 8.8% hits | Potency, µM (titrated, usually from 102 µM), inactives show at the top dose activity, negative = inhibition, usual class: inhibitors | G9a H3K9 monomethylation, AlphaScreen, 2 h | AID 504332, 2011 | Histone-lysine N-methyltransferase EHMT2 (Homo sapiens), Q96KQ7; further: potency means the concentration at half of the fitted maximal effect; on the % scale 0 is the no-effect control and ±100 the full control effect; nearly all actives have a fitted effect of over 75% in size
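Readings reflect AlphaScreen signal from monomethyl-H3K9 antibody detection. HMT at 20 nM; substrate b-H3K9 500 nM; cofactor SAM 20 uM; 2 h RT reaction; compounds tested as titrations in qHTS with 15 min preincubation.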
BAZ2B inh – qHTS Assay for Inhibitors of BAZ2B; Potency, µM (titrated, usually from 114 µM), for inactives: at the highest dose activity change, negative = inhibition, hits mostly inhibitors; Bromodomain adjacent to zinc finger domain protein 2B (Homo sapiens), Q9UIF8; 360,000 compounds, 4.4% hits; AlphaScreen BAZ2B-H3K14Ac peptide displacement; further: potency means the concentration at half of the fitted maximal effect; on the % scale 0 is the no-effect control and ±100 the full control effect; nearly all actives have a fitted effect of over 60% in size
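In this displacement format the biotinylated H3(5-23) peptide acetylated at Lys14 serves as ligand at 50 nM, with BAZ2B at 50 nM in PBS pH 7.4 containing 0.01% Tween-20. Donor and acceptor beads are 10 ug/mL final.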
PLK1 PBD block – qHTS for Inhibitors of PLK1-PDB (polo-like kinase 1 - polo-box domain): Primary Screen | Serine/threonine-protein kinase PLK1 (Homo sapiens), P53350 | Plk1 PBD binding of FITC phosphopeptide, fluorescence polarization | Potency, µM, without a hit: max response, negative = inhibition, most hits filed as inhibitors | 360,000 compounds, 2.8% hits | AID 720504, 2013; further: potency means the concentration at half of the fitted maximal effect; series mostly up to about 57 µM; on the % scale 0 is the no-effect control and ±100 the full control effect; nearly all actives have a fitted effect of over 65% in size
PI5P4Ka inh – qHTS for Inhibitors of phosphatidylinositol 5-phosphate 4-kinase (PI5P4K); Phosphatidylinositol 5-phosphate 4-kinase type-2 alpha (Homo sapiens), P48426; PI5P4Kalpha enzyme, ADP-Glo luminescence, 60 min; hits give low values; max response, %; 330,000 compounds, 1.2% hits; AID 652105, 2013; active means max response of -50% or lower; inconclusive means between -30% and -50%; inactive means -30% or higher; further: value at the top dose of about 77 µM; on the % scale 0 is the no-effect control and ±100 the full control effect
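Reactions run in 0.038 M HEPES pH 7.4, 0.28 mM EGTA, 0.1% CHAPS and 5% DMSO, with PI5P4Kalpha, substrate, compound and 5 microM ATP final, one hour at room temperature. Readout is ADP-Glo luminescence.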
HP1b binding inh – HTS for Inhibitors of HP1-beta Chromodomain Interactions with Methylated Histone Tails. Chromobox protein homolog 1 (Homo sapiens), P83916. AlphaScreen HP1-beta / biotin-H3K9me3 peptide binding. Potency, µM (top dose mostly 114 µM), without a hit: top-dose activity change, negative = inhibition, hits mostly inhibitors. 390,000 compounds, 0.56% hits. AID 540317, 2011; further: potency means the concentration at half of the fitted maximal effect; nearly all actives have a fitted effect of over 70% in size
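HP1-beta protein (50 nM final) preincubated 30 min at room temperature with biotinylated H3(1-18)K9me3 peptide (50 nM) in PBS pH 7.4, 0.01% Tween-20, then compound added for 30 min. AlphaScreen streptavidin donor/nickel chelate acceptor beads (10 ug/mL final), 30 min dark, luminescence read.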
JMJD2A Tudor inh – qHTS Assay for Inhibitors of JMJD2A-Tudor Domain | Lysine-specific demethylase 4A (Homo sapiens), O75164 | AlphaScreen JMJD2A-Tudor / H3K4me3 peptide binding | 390,000 compounds, 4.4% hits | Potency, µM (titrated, usually from 114 µM), for the others: top-dose activity change, negative = inhibition, actives largely listed as inhibitors; further: potency means the concentration at half of the fitted maximal effect; on the % scale 0 is the no-effect control and ±100 the full control effect; nearly all actives have a fitted effect of over 50% in size
Target sequence (O75164 whole entry, looked up, the tested form may be a part): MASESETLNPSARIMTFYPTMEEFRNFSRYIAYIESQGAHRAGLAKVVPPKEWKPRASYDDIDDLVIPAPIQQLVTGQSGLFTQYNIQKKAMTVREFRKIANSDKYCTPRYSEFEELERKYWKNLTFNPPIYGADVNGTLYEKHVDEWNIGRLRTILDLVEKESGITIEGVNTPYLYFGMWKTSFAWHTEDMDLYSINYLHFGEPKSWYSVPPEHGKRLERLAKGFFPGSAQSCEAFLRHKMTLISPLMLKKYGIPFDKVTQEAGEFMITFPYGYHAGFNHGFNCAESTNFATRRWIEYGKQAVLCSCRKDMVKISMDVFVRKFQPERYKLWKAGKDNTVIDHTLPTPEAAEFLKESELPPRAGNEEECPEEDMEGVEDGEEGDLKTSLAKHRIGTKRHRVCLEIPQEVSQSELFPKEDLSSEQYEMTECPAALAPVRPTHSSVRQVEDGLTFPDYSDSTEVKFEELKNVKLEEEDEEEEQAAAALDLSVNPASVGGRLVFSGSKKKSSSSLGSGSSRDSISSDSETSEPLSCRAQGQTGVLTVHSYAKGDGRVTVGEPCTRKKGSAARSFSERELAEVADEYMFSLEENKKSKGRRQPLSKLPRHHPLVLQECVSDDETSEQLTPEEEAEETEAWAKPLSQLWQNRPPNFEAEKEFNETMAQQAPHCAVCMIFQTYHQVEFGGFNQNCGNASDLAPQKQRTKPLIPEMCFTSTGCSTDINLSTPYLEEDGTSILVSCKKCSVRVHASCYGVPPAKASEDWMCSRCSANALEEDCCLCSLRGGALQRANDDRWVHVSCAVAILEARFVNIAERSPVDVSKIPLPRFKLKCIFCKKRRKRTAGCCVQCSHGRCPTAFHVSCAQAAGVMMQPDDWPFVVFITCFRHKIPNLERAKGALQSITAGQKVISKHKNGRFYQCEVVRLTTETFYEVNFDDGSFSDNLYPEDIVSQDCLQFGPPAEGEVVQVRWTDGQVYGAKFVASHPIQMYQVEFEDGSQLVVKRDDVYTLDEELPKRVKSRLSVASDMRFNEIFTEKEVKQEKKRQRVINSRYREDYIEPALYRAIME
Active calls of the source: *; u = inconclusive; x = no result shown; ! = not confirmed by another sample; [ ] = dose if it differs, or a comment. Unless noted, the call rests on the fitted dose curve; in most records, active means well fitted curve in the direction sought with a large enough effect; inconclusive means small, poorly fitted or top-dose-only effect, or another doubt; inactive means no such curve, though single readings can be large; an effect the other way counts as inactive or inconclusive.

SMILES	G9a block	BAZ2B inh	PLK1 PBD block	PI5P4Ka inh	HP1b binding inh	JMJD2A Tudor inh
CCOCCOc1cc(NCc2ccccc2)c2ncn(C(C)C)c2c1	x	x	0.8%	-0.1	14.1µM*	10µM*
CCOC(=O)N1CCN(c2c(NCCN(C)Cc3ccccc3)c(=O)c2=O)CC1	56.2µM*	-3.1%	6.2%	-0.6	37.1%	-6.9%
COc1cc(CNCc2cccc(OC)c2OC)cc(OC)c1	33.9%[0.501 µM]	50.4%	-0.5%	-1.3	u	25.1µM*
CC(=O)OCC1=C(C(=O)O)N2C(=O)[C@@H](NC(=O)Cc3ccccc3)[C@H]2SC1	x	x	0.0%	7.7	9.6%	u
COc1ccccc1C(=O)NC(=S)Nc1ccc(N2CCOCC2)c(Cl)c1	8.91µM*	-32.7%	u	-3.3	-11.1%	-35.6%
Cc1cc2c(cc1S(=O)(=O)N1CCCCC1)OCC(=O)N2	-6.4%	79.4µM*!	-10.5%	-2.3	u	-17.4%
CCC(=O)NNC(=O)CCC(=O)Nc1ccc(C)cc1C	14.7%	-10.1%	23.8µM*	1.5	-9.2%	-18.8%[11.4 µM]
O=C1NC(=O)c2cc(Nc3ccc(F)cc3)c(Nc3ccc(F)cc3)cc21	14.1µM*	x	x	x	x	x
CCOC(=O)N1CCN(C(=O)CCC2CCCC2)CC1	-1.9%	-14.0%	2.1%	-3.0	15.2%	0.7%
Nc1[nH]c(C(=O)c2ccccc2)c(-c2cccnc2)c1C(=O)NC1CCCCC1	x	x	-11.1%	2.0	x	x
Cc1sc(N)nc1-c1cccc([N+](=O)[O-])c1	x	x	x	x	-16.7%	-34.8%
CCCCc1cc(=O)oc2cc(OCc3nn[nH]n3)ccc12	56.2µM*	-0.9%	-0.6%	-2.7	18.0%	-1.4%
CCOC(=O)C1=C(C(=O)OCC)N(CC2CCCCC2)CCC1=O	x	x	-9.0%	3.0	60.3%	-2.2%
O=[N+]([O-])c1ccc(-c2ccc(/C=N/n3cnnc3)o2)c(Br)c1	50.1µM*	u	-19.3%	-4.6	3.6%	u
Nc1nc2c(s1)CCc1c-2cnn1-c1ccccc1	u	44.7µM*	2.67µM*	u	11.2µM*	25.1µM*
O=C(Nc1ccccc1N1CCOCC1)c1ccc(Cl)c(S(=O)(=O)N2CCCC2)c1	22.4%[12.7 µM]	3.9%	-4.0%	3.3	21.3%	-26.4%
CC(C)c1ccc(NC(=O)c2ccc3snnc3c2)cc1	24.6%	-14.2%	-7.7%	0.8	42.7%	-5.4%
Oc1c(C(c2ccc(Cl)cc2)N2CCCC2)cc(Cl)c2cccnc12 (centres undefined)	25.1µM*	31.6µM*	u	u	10.6%	28.2µM*
CC(C)OCc1cc(CN2CCN(c3ccccc3)CC2)c(O)c2ncccc12	-10.1%[59 µM]	8.91µM*	x	x	21.2%	25.1µM*
Cc1ccc2[nH]c(C)c(CCNC(=O)c3cc4cc(Br)ccc4oc3=O)c2c1	-5.4%[59 µM]	u	x	x	-3.8%	-34.0%
CCOC(=O)c1ccc2c(c1)N(Cc1ccc(F)cc1Cl)C(=O)c1ccccc1S2(=O)=O	6.9%[59 µM]	3.8%	x	x	64.3%	-6.2%
O=C(NNc1ccc([N+](=O)[O-])cc1)c1ccccc1F	35.5µM*	-37.7%	-11.4%	1.1	13.2%	-26.3%
